The text below walks through data of PubChem BioAssay (NCI).

Holding throughout (test): NCI-60 one-dose screen, 48 h (100 = growth as untreated, 0 = no growth, -100 = all killed)
One assay deals with HCT-15 colon. Conditions: 10 µM unless noted.
In another assay the test system is HT29 colon. Particulars: 10 µM unless noted.
A further assay relates to SNB-75 CNS. Particulars: 10 µM unless noted.
In a further assay the test system is SNB-19 CNS. Particulars: 10 µM unless noted.
The subject of another assay is U251 CNS. Particulars: 10 µM unless noted.
In another assay the test system is PC-3 prostate. Conditions: 10 µM unless noted.
The next assay relates to SK-MEL-5 melanoma. Conditions: 10 µM unless noted.
The subject of the next assay is UACC-62 melanoma. Conditions: 10 µM unless noted.
A further assay concerns SK-MEL-28 melanoma. Particulars: 10 µM unless noted.
The test system of a further assay is SK-MEL-2 melanoma. Particulars: 10 µM unless noted.
The next assay has as its system EKVX NSCLC. Particulars: 10 µM unless noted.
The subject of another assay is UO-31 renal. Particulars: 10 µM unless noted.
For the next assay, the system named is TK-10 renal. Particulars: 10 µM unless noted.
The test system of the next assay is ACHN renal. Particulars: 10 µM unless noted.
In the next assay the test system is CAKI-1 renal. Particulars: 10 µM unless noted.
Another assay concerns A498 renal. Conditions: 10 µM unless noted.
The next assay deals with CCRF-CEM leukemia. Particulars: 10 µM unless noted.
Another assay has as its system MOLT-4 leukemia. Particulars: 10 µM unless noted.
The subject of another assay is SN12C renal. Particulars: 10 µM unless noted.
A further assay has as its system LOX IMVI melanoma. Conditions: 10 µM.

About 83,000 compounds went through this panel and 20% of them were active in at least one assay; those are over-represented in the sample as a whole.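 Method: cells in 96-well plates; compound added at one concentration; 48 h incubation; percent growth measured; values under 10 scored active.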 Values without a mark were called inactive. Active and inactive are the calls of the source.

As for `O=C(O)CSCC(=O)Nc1cc(C(F)(F)F)ccc1Cl`, the growth with HCT-15 colon is 103%; in the assay on HT29 colon it was 104%; in the assay with SNB-75 CNS it was 125%; in the assay on SNB-19 CNS, 106%; in the assay with U251 CNS, 106%; in the assay with PC-3 prostate it was 102%. Also, the growth is 102% with SK-MEL-5 melanoma; 99.6% in the assay with UACC-62 melanoma; 114% in the assay on SK-MEL-28 melanoma; 111% with SK-MEL-2 melanoma; 105% with EKVX NSCLC; 84.4% in the assay with UO-31 renal. Besides, the growth with TK-10 renal was 110%; in the assay on ACHN renal it was 106%; with CAKI-1 renal it was 89.4%; in the assay on A498 renal it was 139%; in the assay on CCRF-CEM leukemia, 101%; in the assay on MOLT-4 leukemia, 109%.
As for `CS(=O)CC(=N\O)/C(CS(C)=O)=N\O` (stereo not drawn), the growth in the assay with HCT-15 colon is 99%; with HT29 colon, 99.9%; in the assay with SNB-75 CNS, 96.5%; in the assay on SNB-19 CNS it was 101%; in the assay with U251 CNS, 96.5%; in the assay with PC-3 prostate it was 104%. Besides, the growth was 103% in the assay on SK-MEL-5 melanoma; 93.8% with UACC-62 melanoma; 107% in the assay with SK-MEL-28 melanoma; 102% with SK-MEL-2 melanoma; 99.1% with EKVX NSCLC; 85.3% in the assay with UO-31 renal. Moreover, the growth was 106% with TK-10 renal; 107% in the assay with ACHN renal; 91.2% in the assay with CAKI-1 renal; 111% in the assay on A498 renal; 101% with CCRF-CEM leukemia; 105% in the assay on MOLT-4 leukemia.
As for `CC1CC2C3CCC4=CC(=O)CCC4(C)C3CCC2(C)C1(O)C(=O)CO` (stereo not drawn), the growth in the assay on HCT-15 colon is 106%; with HT29 colon it was 97.4%; in the assay on SNB-75 CNS, 110%; with SNB-19 CNS it was 110%; in the assay with U251 CNS, 108%; with PC-3 prostate it was 93.9%. Besides, the growth in the assay on SK-MEL-5 melanoma was 104%; with UACC-62 melanoma, 108%; in the assay on SK-MEL-28 melanoma it was 109%; in the assay with SK-MEL-2 melanoma, 99.2%; in the assay on EKVX NSCLC it was 99.4%; in the assay on SN12C renal it was 102%. Besides, the growth in the assay on UO-31 renal is 92.2%; in the assay with TK-10 renal, 117%; in the assay on ACHN renal it was 124%; in the assay on CAKI-1 renal, 94.9%; with A498 renal it was 73%; in the assay on CCRF-CEM leukemia it was 90.6%. For the same compound, the growth in the assay on MOLT-4 leukemia is 71.9%.
Consider `CNc1ccccc1C(N)=O`, for which the growth is 101% in the assay with HCT-15 colon; 103% in the assay on HT29 colon; 91.8% in the assay on SNB-75 CNS; 94.8% with SNB-19 CNS; 92.8% with U251 CNS; 116% in the assay with PC-3 prostate. For the same compound, the growth with SK-MEL-5 melanoma is 101%; in the assay on UACC-62 melanoma it was 93.8%; in the assay on SK-MEL-28 melanoma it was 107%; with SK-MEL-2 melanoma it was 103%; in the assay on EKVX NSCLC, 98.4%; with SN12C renal, 94.8%. Besides, the growth was 75.5% in the assay on UO-31 renal; 105% with TK-10 renal; 97.1% with ACHN renal; 81.4% in the assay with CAKI-1 renal; 121% in the assay with A498 renal; 102% with CCRF-CEM leukemia. In the assay with MOLT-4 leukemia, the growth was 117%.
With `CCNC(=O)Oc1ccc[nH]c1=O`, the growth is 97.9% in the assay on HCT-15 colon; 109% with HT29 colon; 85.3% in the assay on SNB-75 CNS; 98.8% in the assay on SNB-19 CNS; 104% with U251 CNS; 96.5% in the assay on PC-3 prostate. The growth was 95.2% with SK-MEL-5 melanoma; 99.1% in the assay with LOX IMVI melanoma; 125% in the assay with SK-MEL-28 melanoma; 107% in the assay on SK-MEL-2 melanoma; 103% in the assay on EKVX NSCLC; 104% in the assay with SN12C renal. For the same compound, the growth in the assay on UO-31 renal is 86.6%; in the assay with TK-10 renal it was 110%; in the assay with ACHN renal, 100%; with CAKI-1 renal, 95.1%; with A498 renal it was 116%; with CCRF-CEM leukemia, 99%.
Regarding `CCCCCC/C=C\CCCCCCCCCc1cc(O)cc(OC)c1O`, the growth in the assay with HCT-15 colon is 3.68% (active); in the assay on HT29 colon it was 8.67% (active); in the assay with SNB-75 CNS it was 6.11% (active); in the assay with SNB-19 CNS, 24%; in the assay on U251 CNS, 10.2%; in the assay on PC-3 prostate, 1.77% (active). In addition, the growth in the assay with SK-MEL-5 melanoma was -29% (active); in the assay on LOX IMVI melanoma it was -86.3% (active); in the assay on SK-MEL-28 melanoma, 24%; in the assay on SK-MEL-2 melanoma, -25.5% (active); in the assay with EKVX NSCLC, 14.5%; with SN12C renal, 8.94% (active). For the same compound, the growth in the assay on UO-31 renal is -19.1% (active); with TK-10 renal it was 24.3%; with ACHN renal it was 12.7%; in the assay on CAKI-1 renal, -29.1% (active); in the assay with A498 renal it was -18.5% (active); with CCRF-CEM leukemia, -0.181% (active). Besides, the growth in the assay with MOLT-4 leukemia was 2.69% (active).
Turning to `CCOC(=O)c1cc(C)[nH]c(=O)c1C#N`, the growth in the assay with HCT-15 colon was 101%; in the assay with HT29 colon, 105%; in the assay on SNB-75 CNS it was 85.7%; in the assay with SNB-19 CNS, 106%; with U251 CNS, 102%; in the assay with PC-3 prostate, 80.7%. The growth in the assay on SK-MEL-5 melanoma was 107%; in the assay on LOX IMVI melanoma, 97.7%; in the assay with SK-MEL-28 melanoma it was 112%; in the assay with SK-MEL-2 melanoma, 104%; with EKVX NSCLC, 86.8%; in the assay on SN12C renal, 102%. In addition, the growth in the assay on UO-31 renal was 105%; with TK-10 renal, 101%; in the assay with ACHN renal, 101%; in the assay on CAKI-1 renal, 56.9%; in the assay with A498 renal, 108%; with CCRF-CEM leukemia, 81.9%. Further, the growth with MOLT-4 leukemia is 72.1%.
In the case of `O=S(Cc1ccccc1)/C(=C/NC(=S)Nc1cc(Cl)ccc1Cl)c1ccccc1` (stereo not drawn), the growth is 107% in the assay with HCT-15 colon; 97.4% with HT29 colon; 89.9% with SNB-75 CNS; 104% in the assay with SNB-19 CNS; 101% in the assay with U251 CNS; 94.1% in the assay with PC-3 prostate. Also, the growth in the assay with SK-MEL-5 melanoma is 102%; with LOX IMVI melanoma, 94.3%; in the assay on SK-MEL-28 melanoma, 109%; in the assay on SK-MEL-2 melanoma it was 101%; in the assay with EKVX NSCLC it was 99.3%; in the assay with SN12C renal, 98.5%. The growth in the assay on UO-31 renal was 83.9%; in the assay on TK-10 renal it was 107%; with ACHN renal it was 99.9%; in the assay with CAKI-1 renal, 97.1%; with A498 renal it was 101%; in the assay with CCRF-CEM leukemia, 99.6%.
